This is an account of results in PubChem BioAssay (NCI).

The structures appear in SMILES notation. Values joined by “and” are separate entries in the source; they are usually repeats but may differ in a detail not shown here. Equal entries are not always repeated. This is part of a sample that, as a whole, favours compounds with a hit. Of some 83,000 tested, about 20% had one in any assay.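 Single-dose data. Exposure time 48 hours. Values below 10 considered active.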 Active and inactive are the calls of the source.

Holding throughout (assay): NCI-60 one-dose screen, 48 h (100 = growth as untreated, 0 = no growth, -100 = all killed)
For assay [1], the system named is HCT-15 colon. To be noted: 10 µM unless noted.
For assay [2], the system named is HT29 colon. To be noted: 10 µM unless noted.
For assay [3], the system named is SNB-75 CNS. The settings on record: 10 µM unless noted.
In assay [4] the test system is SNB-19 CNS. To be noted: 10 µM unless noted.
Assay [5] deals with U251 CNS. The settings on record: 10 µM unless noted.
The test system of assay [6] is PC-3 prostate. The settings on record: 10 µM unless noted.
The test system of assay [7] is SK-MEL-5 melanoma. The settings on record: 10 µM unless noted.
Assay [8] concerns UACC-62 melanoma.
For assay [9], the system named is LOX IMVI melanoma. The settings on record: 10 µM unless noted.
Assay [10] has as its system SK-MEL-28 melanoma. To be noted: 10 µM unless noted.

Regarding `CCCCC/C(C)=N\NC(N)=S`, the growth in assay [1] is 79.4% (inactive); in assay [2], 55.3% (inactive); in assay [3], 86.6% (inactive); in assay [4], 105% (inactive); in assay [5] it was 80.2% (inactive); in [6], 89.4% (inactive). Moreover, the growth in [7] is 90% (inactive); in assay [8] (10 µM unless noted), 96.2% (inactive); in assay [9], 95.6% (inactive); in [10], 94.2% (inactive).
As for `O=C(O)C#Cc1ccc(Cl)cc1`, the growth in assay [1] is 103% (inactive); in assay [2], 98.1% (inactive); in assay [3], 85.6% (inactive); in assay [4], 99.8% (inactive); in assay [5] it was 93.8% (inactive); in [6], 92% (inactive). Besides, the results for the growth in assay [7], in [8] (10 µM unless noted) and in [9] were 96.1% (inactive), 95.7% (inactive) and 91.5% (inactive), respectively.
As to `COc1cc([C@@H]2c3cc4c(cc3[C@H](O)[C@H]3COC(=O)[C@@H]23)OCO4)cc(OC)c1OC`, the growth is 29.2% (inactive) and 10.5% (inactive) in assay [1]; 2.22% (active) and -8.13% (active) in assay [2]; 19.4% (inactive) and 12.9% (inactive) in assay [3]; 27.3% (inactive) and 12.9% (inactive) in [4]; 16.4% (inactive) and 26.2% (inactive) in assay [5]; 26.9% (inactive) and 6.21% (active) in [6]. The growth in assay [7] is -27.1% (active) and -44% (active); in [8] (10 µM unless noted), 19.9% (inactive) and 68.1% (inactive); in assay [9], 23.3% (inactive) and 15.6% (inactive); in assay [10], 28.4% (inactive) and -24% (active).
On to `CCOC(=O)c1ccc(N2C(=O)C(Cl)(c3ccccc3)C2c2ccco2)cc1` (stereo not given), for which the growth in assay [1] was 67% (inactive); in assay [2], 78.9% (inactive); in [3], 82.3% (inactive); in [4] it was 76.4% (inactive); in assay [5], 79.1% (inactive); in [6], 85.9% (inactive). Besides, the growth in assay [7] was 70.4% (inactive); in [8] (10 µM unless noted), 72.1% (inactive); in assay [9] it was 77% (inactive).
As to `COc1ccc(CCO)cc1`, the growth in [1] was 102% (inactive); in assay [2], 94.3% (inactive); in assay [3] it was 101% (inactive); in assay [4], 100% (inactive); in assay [5] it was 95.5% (inactive); in [6], 91.9% (inactive). Moreover, the growth in assay [7] is 100% (inactive); in assay [8] (10 µM unless noted) it was 98.5% (inactive); in assay [9], 99.5% (inactive).
With `Nc1nc(=S)c2[nH]cnc2[nH]1`, the growth in assay [1] is 13% (inactive) and 12.5% (inactive); in [2], 9.45% (active) and 8.24% (active); in [3] it was 29.1% (inactive) and 26.5% (inactive); in [4], 98.2% (inactive) and 102% (inactive); in assay [5] it was 47.2% (inactive) and 51% (inactive); in [6], 33.2% (inactive) and 32.1% (inactive). The growth in assay [7] was -2% (active) and -29% (active); in assay [8] (10 µM), -21.9% (active); in assay [8] (250 µM) it was -67.7% (active) and -100% (active); in assay [9], 8.31% (active) and 5.43% (active); in [10] it was 29% (inactive).
As for `C#CCOC(=O)C(N)CS` (stereo not given), the growth in assay [1] is 100% (inactive); in assay [2], 110% (inactive); in [3], 81.9% (inactive); in assay [4] it was 99.7% (inactive); in assay [5], 101% (inactive); in assay [6], 90.5% (inactive). Further, the growth in assay [7] was 104% (inactive); in assay [8] (10 µM), 88.5% (inactive); in assay [8] (100 µM), 87.6% (inactive) and 90.2% (inactive); in assay [9] it was 101% (inactive).
For `CC1OS(=O)OC1C` (stereo not given), the growth in assay [1] was 94% (inactive) and 98.6% (inactive); in [2], 88.7% (inactive) and 104% (inactive); in assay [3], 92.6% (inactive) and 94.7% (inactive); in assay [4], 101% (inactive); in [5] it was 100% (inactive) and 101% (inactive); in assay [6], 100% (inactive) and 97.5% (inactive). The growth in assay [7] is 99.9% (inactive) and 98% (inactive); in [8] (10 µM unless noted) it was 95.5% (inactive) and 89.8% (inactive); in assay [9], 94.1% (inactive) and 91.6% (inactive).
As to `N#CC(=S)Nc1ccc(Cl)c(Cl)c1`, the growth in [1] is 13.6% (inactive); in assay [2] it was 12.5% (inactive); in assay [3], -3.27% (active); in assay [4], 4.95% (active); in assay [5] it was 9.34% (active); in assay [6], 23.1% (inactive). Besides, the growth in assay [7] is -61.7% (active); in assay [8] (10 µM) it was 5.74% (active); in assay [8] (100 µM), -12.1% (active) and -100% (active); in assay [10] it was 25.2% (inactive).
For the compound `OC1CCCN(Cc2ccccc2)C1` (stereo not given), the growth is 116% (inactive) in [1]; 102% (inactive) in assay [2]; 113% (inactive) in assay [3]; 92.2% (inactive) in [4]; 120% (inactive) in [5]; 97.4% (inactive) in assay [6]. Also, the growth in assay [7] is 102% (inactive); in [8] (10 µM unless noted), 91.1% (inactive); in assay [9] it was 96.5% (inactive).
Regarding `Cc1nc(Nc2ccc(Cl)cc2)c2cnn(-c3ccccc3)c2n1`, the growth is 94.8% (inactive) in [1]; 97.2% (inactive) in [2]; 86.6% (inactive) in assay [3]; 102% (inactive) in assay [4]; 98.8% (inactive) in assay [5]; 99.6% (inactive) in assay [6]. The growth in assay [7] was 94.4% (inactive); in assay [8] (10 µM unless noted), 100% (inactive); in [9], 97.9% (inactive).
